Source: PubChem BioAssay (NCATS)
Inconclusive results are not listed. Activity calls are given as the source filed them. The call rests on the fitted dose curve; in most records, active means well fitted inhibition curve with a large enough effect; inconclusive means small, poorly fitted or top-dose-only effect; inactive means flat fitted curve, though single readings scatter.

Legend:
Assay in all cases: qHTS profiling for inhibitors of Plasmodium falciparum proliferation (AID 504749); further: nearly all actives have a fitted effect of over 60% in size
Settings in all cases: P. falciparum in erythrocytes, SYBR Green DNA, 72 h; series mostly up to 28.7 µM
CP250 = system: CP250
Summary of the method: (§1)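 Readout was DNA-dye fluorescence from lysed cultures, ex 485/em 535 nm. Parasitized red cells had grown 72 h with compound; data scaled between 0.29 uM artemisinin and DMSO wells and corrected using vehicle-only plates.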

CP252 = system: CP252
Summary of the method: as §1

CP256 = system: CP256
Summary of the method: as §1

CP260 = system: CP260
Summary of the method: as §1

CP262 = system: CP262
Summary of the method: as §1

CP265 = system: CP265
Summary of the method: as §1

CP268 = system: CP268
Summary of the method: as §1

CP269 = system: CP269
Summary of the method: as §1

CP286 = system: CP286
Summary of the method: as §1

CP291 = system: CP291
Summary of the method: as §1

CP297 = system: CP297
Summary of the method: as §1

CP305 = system: CP305
Summary of the method: as §1

CP315 = system: CP315
Summary of the method: as §1

CP325 = system: CP325
Summary of the method: as §1

CP329 = system: CP329
Summary of the method: as §1

CP335 = system: CP335
Summary of the method: as §1

DFO2036 = system: DFO2036
Summary of the method: as §1

DIV14 = system: DIV14
Summary of the method: as §1

DIV17 = system: DIV17
Summary of the method: as §1

DIV30 = system: DIV30
Summary of the method: as §1

Dd2 = system: Dd2
Summary of the method: as §1

ECU = system: ECU
Summary of the method: as §1

FAB9 = system: FAB9
Summary of the method: as §1

GB4 = system: GB4
Summary of the method: as §1

HB3 = system: HB3
Summary of the method: as §1

ICS = system: ICS
Summary of the method: as §1

JCK = system: JCK
Summary of the method: as §1

N140 = system: N140
Summary of the method: as §1

P93_24 = system: P93_24
Summary of the method: as §1

P94_40 = system: P94_40
Summary of the method: as §1

PAD = system: PAD
Summary of the method: as §1

PC15 = system: PC15
Summary of the method: as §1

PC26 = system: PC26
Summary of the method: as §1

PC49 = system: PC49
Summary of the method: as §1

SC27B = system: SC27B
Summary of the method: as §1

TAB109 = system: TAB109
Summary of the method: as §1

TAB113 = system: TAB113
Summary of the method: as §1

TAB165 = system: TAB165
Summary of the method: as §1

W2 = system: W2
Summary of the method: as §1

Measured: Potency
Potency means the concentration at half of the fitted maximal effect.

C[C@@]12C(=O)OC(=O)[C@]1(C)[C@H]1CC[C@@H]2O1
active: CP250 3.16 µM | CP252 3.98 µM | CP256 3.98 µM | CP260 0.631 µM | CP262 3.61 µM | CP265 3.55 µM | CP268 2.87 µM | CP269 2.56 µM | CP286 2.82 µM | CP291 3.22 µM | CP297 3.22 µM | CP305 2.87 µM | CP315 5.73 µM | CP325 3.61 µM | CP329 2.56 µM | CP335 2.56 µM | DFO2036 3.98 µM | DIV14 1.14 µM | DIV17 2.03 µM | DIV30 5.73 µM | Dd2 4.47 µM | ECU 3.55 µM | GB4 4.05 µM | HB3 3.55 µM | ICS 3.98 µM | JCK 3.98 µM | N140 4.47 µM | P93_24 3.98 µM | P94_40 2.51 µM | PAD 3.98 µM | PC15 3.98 µM | PC26 2.87 µM | PC49 2.24 µM | SC27B 2.82 µM | TAB109 2.82 µM | TAB113 3.98 µM | TAB165 2 µM | W2 2.28 µM
inactive: FAB9
